From PubChem BioAssay (NCI)
The panel holds about 83,000 compounds, 20% with a hit somewhere; the sample as a whole holds those more often.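 Step 1: grow cells in 96-well plates. Step 2: add test compound at a single concentration. Step 3: incubate 48 h. Step 4: record percent growth.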 Values without a mark were called inactive. The source made the active and inactive calls. The calls were made as follows: active = growth percent below 10; inactive = the rest.

test system: UACC-257 melanoma; assay: NCI-60 one-dose screen, 48 h (100 = growth as untreated, 0 = no growth, -100 = all killed); conditions: 10 µM

Row | Compound | growth
1 | C[C@]12CC[C@@H]3c4cc(O)c(O)cc4CC[C@H]3[C@@H]1CC[C@@H]2O | 31.2%
2 | CCCOC(=O)C1(O)CCCC1 | 103%
3 | COC1=CC(c2ccc[nH]2)=N/C1=C\c1[nH]c(C)c(C(=O)CCCCC(=O)NCc2ccccc2)c1C | 86.9%
4 | O=C(NNC(=S)Nc1ccccc1)c1ccccn1 | 18.9%
5 | COc1cc(NC(=O)CCl)ccc(=O)c1 | 66%
6 | COc1ccc(S(=O)(=O)N2CCN(c3cc4c(cc3F)c(=O)c(C(=O)O)cn4C3CC3)CC2)c(OC)c1 | 100%
7 | COc1ccc(Cn2cc(COc3cc(/C=C/C(=O)c4cc(OC)c(OC)c(OC)c4)ccc3OC)nn2)cc1 | 96.1%
8 | COc1cc(C(=O)OCCCCCCCCCCC[P+](c2ccccc2)(c2ccccc2)c2ccccc2)ccc1O | -21.6% (active)
9 | CC(C(=O)n1cc(-c2ccccc2)c(-c2ccccc2)c1)c1ccccc1 (stereo not drawn) | 95.3%
10 | C=CCOc1cccc(/C=C/C(=O)c2sc(Nc3cccnc3)nc2C)c1 | 97.2%
11 | O=C(CCCn1c(=O)c2sc3ccccc3c2n2nnc(-c3ccccc3)c12)NCCc1cnc[nH]1 | -44.4% (active)
12 | CCC1CCc2nc3sc(C(=O)Nc4cccc(C)c4)c(N)c3cc2C1 (stereo not drawn) | 56.3%
13 | Cc1cccc(NC(=O)c2sc3nc4c(cc3c2N)CCCC4)c1 | 46.3%
14 | COc1ccc(-c2cn[nH]c2-c2cc(OC)c3c(c2)OCCO3)cc1 | 75%
15 | CC(C)C[C@H](NC(=O)Cn1ccc(NCc2ccccc2)cc1=O)B(O)O | -3% (active)
16 | CC[C@H](C)[C@H]1NC(=O)[C@@H](N[C@](C)(O)[C@@H](N)CC(C)C)[C@@H](C)OC(=O)[C@H](Cc2ccc(OC)cc2)N(C)C(=O)[C@@H]2CCCN2C(=O)[C@H](CC(C)C)NC(=O)[C@@H](C)C(=O)[C@H](C(C)C)OC(=O)C[C@@H]1O | -24.7% (active)
17 | CCNC(=O)C1CCCN1C(=O)C(CCCN=C(N)N)NC(=O)C(CC(C)C)NC(=O)C(CC(C)C)NC(=O)C(Cc1ccc(O)cc1)NC(=O)C(CO)NC(=O)C(Cc1c[nH]c2ccccc12)NC(=O)C(Cc1cnc[nH]1)NC(=O)C1CCC(=O)N1 (stereo not drawn) | 83.8%

Row | Compound | growth
18 | COC(=O)c1cc(-c2cccs2)c(C#N)c(N)c1C#N | 100%
19 | O=C1N=C(c2c(-c3[nH]c(=O)c4ccc(Br)cc4c3O)c(O)c3ccccc3c2O)C(=O)c2cc(Br)ccc21 | -51.6% (active)
20 | CC[C@]1(O)C[C@@H]2CN(Cc3c([nH]c4ccccc34)[C@@](C(=O)OC)(c3cc4c(cc3OC)N(C)[C@H]3[C@@](O)(C(=O)OC)[C@H](OC(C)=O)[C@]5(CC)[C@@H]6C[C@@H]6CN6CC[C@]43[C@@H]65)C2)C1 | 71.7%
21 | CCOC(=O)[C@H](CSSc1ncnc2cc[nH]c12)NC(=O)[C@@H](C)c1ccc2cc(OC)ccc2c1 | 28.2%
22 | Cc1nc(Nc2cccnc2)sc1C(=O)/C=C/c1ccc(F)cc1 | 73.5%
23 | COc1ccc(C2=CC(c3ccc(Oc4ccnc5cc(Cl)ccc45)c(OC)c3)c3c(nc(OC)[nH]c3=O)N2)cc1 (stereo not drawn) | 87.5%
24 | COc1ccccc1CNCCCN1C(=O)c2ccc3c4c(ccc(c24)C1=O)C(=O)N(CCCNCCCCNCCCCN)C3=O | -56.2% (active)
25 | Cc1cc(C)c(S(=O)(=O)N2CCN(c3cc4c(cc3F)c(=O)c(C(=O)O)cn4C3CC3)CC2)c(C)c1 | 86.9%
26 | COc1ccc(C(=O)/C=C/c2cc(C(=O)c3cc(OC)c(OC)c(OC)c3)ccc2OC)cc1 | 68%
27 | NC(=O)NC(=O)/C=C/C(=O)OCCCl | 77.4%
28 | COc1cc2nc(N3CCC[C@@H](NC4=CC(=O)c5ccccc5C4=O)C3)nc(N)c2cc1OC | 95.3%
29 | O=S(=O)(c1ccccc1)n1ccc(-c2ccc3c(c2)CCO3)n1 | 79.9%
30 | O=C(CNc1ccc(Cl)cc1)Nc1ccc(-c2nc3ccccc3s2)cc1 | 90.9%
31 | COc1ccc(/C=C2\CCCC3=C2NC(C)=NC3c2ccc(OC)c(OC)c2)cc1OC (stereo not drawn) | 20.2%
32 | COc1cc(OC)c(C(=O)/C=C/c2ccc(C(F)(F)F)cc2)c(OC)c1 | 62.5%
33 | O=C(CCl)NCCNc1nccc(Nc2ccc(S(=O)(=O)Nc3ccccn3)cc2)n1 | 31.5%
